# Sampled rows, rich in hits. Any-hit rate of the full collection: about 2.9%.
# ADAM10 inh: inhibitors of human ADAM10; O14672; inhibition, % at 7 µM; hit rate 0.62% among 370,000; recombinant ADAM10, EDANS/DABCYL FRET peptide cleavage, 3 h; AID 720582;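 active means inhibition above a per-campaign cutoff equal to the mean of compounds falling between control-based bounds plus 3 SD, cut at about 20% in these data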;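 further: 0% = DMSO wells while the 100% control is not disclosed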
# ADAM17 inh: inhibits human ADAM17; hit rate 0.83% among 370,000; inhibition, % at 6.95 µM; recombinant ADAM17, EDANS/DABCYL FRET peptide cleavage; AID 720648;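 active means inhibition above the mean of compounds lying between control limits plus 3 SD, set per campaign, cut at about 8.5% in these data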;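 further: 0% = DMSO-only wells as the low control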
# PLC-beta3 inh: blocks human PLC-beta3 enzyme activity; Q01970; Purified PLC-beta3, fluorogenic substrate, fluorescence; inhibition, % at 12.2 µM; hit rate 0.18% among 370,000; in the data active means inhibition above about 11%;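 further: 0% = median of compound wells on plate and 100% = full blocker control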
# proKLK7 act: activates the human kallikrein-7 zymogen. P49862. purified proKLK7, EDANS-DABCYL substrate fluorescence; 100% is mature enzyme control, 0% vehicle. activation, % at 7 µM. hit rate 0.9% among 370,000;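 active means activation above the mean of all tested compounds plus 3 SD, computed per campaign excluding outliers beyond control limits, cut at about 13% in these data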
# PLCg1 inh: PLC-gamma1 (human) inhibition, primary screen. P19174. purified PLC-gamma1, fluorogenic substrate, fluorescence. inhibition, % at 12.2 µM. hit rate 0.84% among 370,000. AID 720700
# PLCgamma1 ctr: PLC-gamma1 inhibition, counter-screen for PLC-beta3 hits. shares compounds with PLCg1 inh. purified PLC-gamma1, fluorogenic substrate, fluorescence. inhibition, % at 12.3 µM. hit rate 3.1% among 3,300
# PLCb3 confirm: human PLC-beta3 inhibition, confirmation. purified PLC-beta3, fluorogenic substrate fluorescence. inhibition, % at 12.3 µM. hit rate 1% among 3,300. AID 743261. shares compounds with PLCg1 inh; in the data active means inhibition above about 11%
# Numbers without * were called inactive; i = inactive; · = not tested or not shown; ! = not confirmed by another sample. Unless noted, no stated cut-off is given here; in the data, active means inhibition above about 9.5%; inactive means the rest.
SMILES,ADAM10 inh,ADAM17 inh,PLC-beta3 inh,proKLK7 act,PLCg1 inh,PLCgamma1 ctr,PLCb3 confirm
CCCC(O)(c1ccc(Cl)cc1)C(CN1CCOCC1)c1ccccc1 (stereo not given),1,4,3,0,11*,5,2
COc1ccccc1C(=O)N/C(=C\c1ccccc1)C(=O)NCc1ccco1,9,-5,-9,0,6,·,·
COCCCNC(=O)C[C@H]1C[C@@]2(C(=O)OC)C(=C[C@H](C(C)C)O[C@@H]2C2CC2)N(Cc2ccc(Cl)cc2Cl)C1=O,8,5,5,1,10*,2,-8
O=C(N/N=C/c1ccc(OC(=O)c2ccccc2)cc1)c1cccc(O)c1,6,-1,18*,0,13*,11*,15*
Cc1onc(-c2c(F)cccc2Cl)c1C(=O)N1C=CC(C(F)(F)Cl)=NCC1,8,5,11*,0,13*,1,5
CCCCn1c(N)c(N(CC(C)C)C(=O)c2ccc(N3C(=O)CCC3=O)cc2)c(=O)[nH]c1=O,-11,0,-9,0,2,·,·
CCOc1ccc(NC(=O)CN(C)C(=O)c2ccc(C)o2)cc1OCC,5,2,-1,-1,15*,5,3
CC1(C)CC2(CC(C)(C(=O)CSc3nc4ccccc4s3)OC2=O)C(=O)O1 (stereo not given),0,7,11*,0,16*,-3,-1
O=C(O)/C=C/C(=O)NCCc1ccccc1,1,4,4,0,10*,-2,2
Cc1ccc2c(c1)NC(=O)C(CC(=O)NCCCN1CCN(c3cc(Cl)ccc3C)CC1)O2 (stereo not given),11,5,6,0,9.5*,-17,-11
CCN(CC)c1nc(N)c([N+](=O)[O-])c(NCCO)n1,14,6,8,1,10*,-1,5
O=C(NC1CCCC1)C(c1cccnc1)N(C(=O)c1csnn1)c1ccccc1 (stereo not given),-1,0,-1,0,-1,·,·
O=C(Nc1ccncc1)Nc1cccc(Cl)c1Cl,3,-3,-9,0,-3,·,·
CCOC(=O)C1(Cc2ccc(OC)cc2)CCN(C(=O)c2cc(C)nn2C)CC1,2,-4,-5,0,-1,·,·
Cn1nnnc1SCCNC/C=C/c1ccccc1,-1,5,13*,-1,8,-5,0
Cc1cnc(CN(C)C(=O)C2CCC(=O)N(CCc3ccccc3)C2)[nH]1 (stereo not given),-1,3,-2,0,4,·,·
O=C(Cn1c(NCCCO)nc2ccccc21)c1ccc(Br)cc1,15,2,12*,-1,7,1,3
NC(=O)NC(=O)COC(=O)CCSc1ccccc1,-6,2,11*,-1,8,-9,-4
Cn1c(SCC(=O)c2c(N)n(C)c(=O)n(C)c2=O)nnc1-c1ccccc1,6,5,3,0,15*,-6,-1
Cc1cccc(CN2[C@H](COCc3ccccc3)C=CS2(=O)=O)c1,-9,-2,-1,-1,2,·,·
CCOC(=O)c1cnc2c(C)cccc2c1NCc1ccco1,-36,-12,-24,0,-16,·,·
Cc1ccc(NC2=C/C(=N/S(=O)(=O)c3cccs3)c3ccccc3C2=O)cc1C,2,2,4,0,5,·,·
COc1ccnc(Oc2ccc(F)cc2)c1C(=O)N/C=N/OCc1ccccc1,-3,4,0,0,-2,·,·
O=C1OCCN1C(=O)[C@H]1[C@H](c2ccccc2)C(c2cccc(Cl)c2)=NN1c1ccc(Br)cc1,i,-131,-307,-91,-213,·,·
Cc1ccc(NC(=O)CSc2ncn[nH]2)cc1,5,0,4,0,0,·,·
SMILES,ADAM10 inh,ADAM17 inh,PLC-beta3 inh,proKLK7 act,PLCg1 inh,PLCgamma1 ctr,PLCb3 confirm
C=CC[C@H](CC(=O)OC(C)(C)C)C(=O)OC[C@@H]1CCCN1C(=O)[C@@H](CC=C)CC(=O)NCCO,-1,-2,3,-1,9.8*,-9,-1
CC(C)C[C@@H]1COc2cc(Br)ccc2S(=O)(=O)N1Cc1cn(Cc2ccc(Br)cc2)nn1,2,0,2,-1,2,·,·
CCOC(=O)C1CCN(C(=O)COc2ccc(Br)cc2)CC1,6,3,7,-1,11*,-4,0
O=C(O)CCC(=O)N1CCc2cc(S(=O)(=O)N(CCc3ccccc3)Cc3ccccc3)ccc21,17,7,4,1,10*,-3,-6
C[C@@H]1CCC[C@@]2(O[C@@H](CCO)C[C@H](O)[C@H]2O)O1,5,-4,9,-1,12*,-6,-2
Clc1cccc(CNc2nc(-c3ccccn3)nnc2-c2ccccc2)c1,5,1,0,·,2,·,·
CC1=NN(C(=O)c2csc(C(C)C)c2)C(O)(C(F)(F)F)C1 (stereo not given),-2,-3,-4,-1,-1,·,·
COC[C@H]1CCCN1c1cccc2c1S(=O)(=O)N(C1CC1)CC[C@@H](C)O2,-15,-8,-9,-1,-5,·,·
COc1ccc(NC(=O)C2C3CCC(C3)C2C(=O)O)cc1OC (stereo not given),-9,-8,-5,0,18*,-2,-4
CCCCNS(=O)(=O)/C=C/c1ccccc1CNC(=O)OC(C)(C)C,1,-1,1,1,0,·,·
CCCS(=O)(=O)NC(=O)C1(C)CCCN(C(=O)c2ccc(SC(F)(F)F)cc2)C1 (stereo not given),-1,-2,1,0,-2,·,·
Cc1cccn2c(=O)c3cc(C(=O)NCCN4CCOCC4)c(=N)n(CCN4CCOCC4)c3nc12,i,-348,-292,12,-188,·,·
O=C(NC1CCCCC1)c1cc(-n2cnnc2)ccc1Cl,-2,-3,-3,0,9.8*,2,4
CCOC(=O)Cc1csc(NS(=O)(=O)c2ccc3c4c(cccc24)C(=O)N3CC)n1,-20,-10,-73,3,-62,·,·
CCCn1c(N2CCC(Cc3ccccc3)CC2)nc2c1c(=O)[nH]c(=O)n2C,2,3,4,0,12*,0,-2
NC(c1csc(Nc2ncccn2)n1)c1ccccc1Cl (stereo not given),0,3,11,0,12*,-8,0
O=C(Nc1ccc(N2CCOCC2)cc1)c1csc([C@@H]2C[C@H](O)[C@@H](CO)O2)n1,-3,1,7,0,2,·,·
Cc1nc(N2CCOCC2)[nH]c(=O)c1[N+](=O)[O-],14,3,-2,1,13*,1,2

# Source: PubChem BioAssay
